Hsp70 act: Hsp70 transcriptional activators, primary screen, cell-based, HeLa, Hsp70 promoter luciferase, luminescence, 10 µM. 0.04% of 200,000 active. HeLa Hsp70 promoter luciferase reporter; scaled: vehicle 0, proteasome-inhibitor control 100%. activation, % at 10 µM;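 active = activation above the mean across all tested compounds plus 3 SD, cutoff set per campaign, cut at about 5.5% in these data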
S1P4 antagonist: S1P4 receptor antagonists, primary screen, cell-based | Sphingosine 1-phosphate receptor 4 (Homo sapiens), O95977 | S1P4-expressing cells, antagonist mode, reporter read-out | inhibition, % at 4.98 µM | 0.26% of 220,000 active | AID 1510, 2009; in the data active = inhibition above about 29%
Target sequence (O95977 whole entry, looked up): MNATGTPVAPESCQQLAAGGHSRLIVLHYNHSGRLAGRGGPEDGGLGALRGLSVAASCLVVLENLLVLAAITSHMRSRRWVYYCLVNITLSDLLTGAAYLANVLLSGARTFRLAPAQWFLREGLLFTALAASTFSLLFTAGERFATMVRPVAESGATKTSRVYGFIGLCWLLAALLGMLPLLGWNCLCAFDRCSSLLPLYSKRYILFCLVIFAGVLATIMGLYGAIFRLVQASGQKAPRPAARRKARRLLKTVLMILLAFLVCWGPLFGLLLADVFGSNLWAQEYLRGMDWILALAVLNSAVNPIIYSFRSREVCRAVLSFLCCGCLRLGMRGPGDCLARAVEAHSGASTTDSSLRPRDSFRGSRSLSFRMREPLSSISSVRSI
HSF1 inh: HSF1 inhibitors in luciferase reporter cells, primary screen, cell-based, NIH3T3, luminescence; NIH3T3-HGL HSE-luciferase, MG132-induced, luminescence 8 h; hits give low values; activity change, negative = inhibition, % at 7.5 µM (by protocol); 0.77% of 300,000 active; AID 2098, 2009;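 active = more than half of replicate wells show activity change below -50%, luminescence cut by over half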;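 note: luciferase reports HSF-1 transcriptional activity via heat shock element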
HSF1 activator: HSF-1 activators, primary screen, NIH3T3-HGL cells, MG132 stress, luminescence, single point. activation, % at 9 µM. 1.7% of 300,000 active. NIH3T3-HGL HSF-1 luciferase reporter, 8 h; 100% = twice DMSO control signal;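 active = mean replicate activation of at least 50% with a set share of replicates each reaching 50%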
S1P3 antagonist: S1P3 receptor antagonists, primary screen, cell-based | 0.27% of 170,000 active | Sphingosine 1-phosphate receptor 3 (Homo sapiens), Q99500 | inhibition, % at 4.98 µM | CHO S1P3 NFAT-BLA reporter, FRET fluorescence, antagonist mode;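 active = inhibition above the plate cutoff, the mean inhibition of test wells on that plate plus 3 SD, cut at about 28% in these data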;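 note: cells challenged with S1P at its EC80 of 0.8 µM; blue over green emission ratio from cleaved BLA substrate after 4 h stimulation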
S1P4 ag: S1P4 receptor agonists, primary screen, cell-based; activation, % at 4.98 µM; S1P4-expressing cell line, agonist reporter assay; 0.35% of 220,000 active; AID 1509, 2009; Sphingosine 1-phosphate receptor 4 (Homo sapiens), O95977; in the data active = activation above about 11%
A number is an active result; 0 = inactive; - = no result shown. Shown are actives, neighbours in structure and some others; about 2.9% of the full set was active somewhere.

SMILES	Hsp70 act	S1P4 antagonist	HSF1 inh	HSF1 activator	S1P3 antagonist	S1P4 ag
COc1ccc(C2=NN(c3ccc(C=O)cc3)C(c3ccccc3)C2)cc1 (stereo not given)	-	-	0	0	-	-
O=C(c1ccc(-c2ccc(Cl)cc2Cl)o1)N1CCOCC1	0	0	0	60	0	0
COc1cnc(-c2ccccn2)nc1Oc1ccccc1Cl	0	0	0	0	-	0
O=C(CSC1=NS(=O)(=O)c2ccccc2N1)Nc1ccccc1F	-	-	0	0	-	-
O=C(Nc1nnc(-c2cccnc2)s1)c1cccs1	-	0	0	0	0	0
O=C(c1cc(Br)c(Br)s1)N1CCN(c2ccccn2)CC1	-	-	0	0	-	-
Cc1ccc(-c2ccnc(-c3ccc(O)cc3)n2)cc1	0	0	0	65.4	0	0
O=C(Nc1ccc(Cl)cc1)Nc1ccccc1C(=O)NCc1ccco1	0	0	0	0	53.6	0
CCOC(=O)CCN1C(=O)c2ccccc2Sc2ncccc21	-	-	0	0	-	-
CC(=NCCc1ccccc1)C1=C(O)CSC1=O	0	0	-79	0	0	0
O=C(Nc1ccc(F)cc1)C1CC(=O)N(Cc2ccco2)C1 (stereo not given)	-	-	0	0	-	-
COc1ccc2cc(C(=O)NCCCN3CCCC3=O)[nH]c2c1	-	-	0	0	-	-
CC(=O)c1ccc(N(CC(=O)NC2CCCCC2)C(=O)c2csnn2)cc1	-	-	0	0	-	-
Cc1c(Cl)c(C(=O)NNC(=S)Nc2ccc(F)cc2)nn1C	0	0	0	59	0	0
Cc1ccc2c(c1)n([O-])c1c([n+]2=O)CCCC1	0	0	0	0	-	0
CC(C)n1cc(/C=C2\NC(=O)N(c3cccc(Cl)c3)C2=O)c2ccccc21	0	0	0	0	-	0
Cc1ccccc1C(=O)N1N=C(c2ccc(NS(C)(=O)=O)cc2)CC1c1cccs1 (stereo not given)	-	-	0	0	-	-
CC/C(=N\NC(N)=O)c1ccc(OC(F)F)cc1	-	0	0	0	0	0
COc1ccc2[nH]c(C)c(CCNc3ccc(C(F)(F)F)cc3[N+](=O)[O-])c2c1	0	0	0	60.9	0	0
O=C(NNc1c(Cl)cccc1Cl)c1cccs1	-	0	0	0	0	0
CCOc1ccc2nc(NC(=O)CCC(=O)c3cccs3)sc2c1	0	0	-	-	-	0
Cc1nc(CSc2ccc(Cl)cc2)cs1	-	-	0	51	-	-
Cc1ccc(NC(=S)NC(=O)C2CCC2)cc1C	-	-	-58.6	0	-	-
COc1ccc(S(=O)(=O)NCC(c2cccnc2)N2CCN(C)CC2)cc1OC (stereo not given)	-	-	-71.4	0	-	-
O=C(Nc1ccncc1)c1cc2ccccc2cc1O	-	-	0	261	-	-
SMILES	Hsp70 act	S1P4 antagonist	HSF1 inh	HSF1 activator	S1P3 antagonist	S1P4 ag
COc1ccc(OCc2nnnn2-c2ccccc2)cc1	0	0	0	54.6	-	0
CN(Cc1ccccc1)c1nc2c(c(=O)[nH]c(=O)n2C)n1CCCc1ccccc1	0	0	0	0	0	0
O=C(CCCn1c(=S)[nH]c2cc3c(cc2c1=O)OCO3)NCc1ccco1	0	0	0	54.8	0	0
O=C1/C(=C/c2ccc([N+](=O)[O-])cc2)Oc2cc(O)ccc21	-	-	0	73	-	-
O=c1[nH]c2ccccc2cc1CN(Cc1cccnc1)S(=O)(=O)c1ccc([N+](=O)[O-])cc1	-	-	0	63	-	-
CCOc1ccc(NC(=O)CN2CCN(CC(=O)Nc3ccc(C(N)=O)cc3)CC2)cc1	-	-	0	0	-	-
Brc1ccc(-c2noc3c2-c2nc(C4CCCCC4)sc2CC3)cc1	-	-	0	0	-	-
CCOC(=O)COc1ccc(Br)cc1/C=C/c1[nH]c(=O)[nH]c(=O)c1[N+](=O)[O-]	0	0	0	85	0	0
O=C(c1cc(COc2ccc(F)cc2Cl)on1)N1CCSCC1	-	-	0	84	-	-
Cc1cccc(C)c1OCc1cc(C(=O)N2CCN(c3ccc(F)cc3)CC2)no1	-	-	0	70	-	-

Screening results deposited in PubChem BioAssay by several laboratories.
